Results reported in PubChem BioAssay AID2284367 (EPA ToxCast).
Some compounds were tested as several samples or in several runs, with calls that do not always agree. The source made the active and inactive calls. How the source made its calls: active means hit-call score of the fitted dose curve at least 0.9, where 1 is the maximum; inactive means score below 0.9.

Target: human Peroxisome Proliferator-activated Receptor alpha (PPARa) Agonism, conducted at France lab site, PPARA (gene 5465) (UniProt Q07869)
Sequence (Q07869 whole entry, looked up): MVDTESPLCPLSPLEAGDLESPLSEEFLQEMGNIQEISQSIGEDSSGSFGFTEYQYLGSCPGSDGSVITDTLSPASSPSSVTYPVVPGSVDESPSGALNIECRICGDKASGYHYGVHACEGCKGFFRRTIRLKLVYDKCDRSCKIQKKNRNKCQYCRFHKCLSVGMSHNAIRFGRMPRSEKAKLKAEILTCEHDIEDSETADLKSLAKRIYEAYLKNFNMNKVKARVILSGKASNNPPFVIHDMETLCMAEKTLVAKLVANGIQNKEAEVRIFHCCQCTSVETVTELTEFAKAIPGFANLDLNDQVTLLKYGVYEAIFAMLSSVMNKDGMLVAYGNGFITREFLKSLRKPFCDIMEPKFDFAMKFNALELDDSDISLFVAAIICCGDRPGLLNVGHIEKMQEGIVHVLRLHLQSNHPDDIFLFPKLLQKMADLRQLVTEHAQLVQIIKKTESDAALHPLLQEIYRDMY
Experiment: ERF_FR_NR_COA_hPPARA: Eurofins (ERF) Nuclear Receptor (NR) Functional Coactivator Assay for human Peroxisome Proliferator-activated Receptor alpha (PPARa) Agonism, conducted at France lab site
Description: ERF_FR_NR_COA_hPPARA is a biochemical, single-readout assay that uses extracted gene-proteins in a cell-free assay. Measurements were taken 2 hours after chemical dosing in a 384-well plate. See PPARalpha Human NHR Functional Agonist Coactivator Assay, Cerep.ERF_FR_NR_COA_hPPARA is an assay component calculated from the ERF_FR_NR_COA_hPPARA assay. It is designed to measure FRET using a type of binding reporter as detected by fluorescence intensity of GW7647 with fluorimetry technology.Data from the assay component ERF_FR_NR_COA_hPPARA was analyzed at the assay endpoint, ERF_FR_NR_COA_hPPARA, in the positive analysis fitting direction relative to DMSO as the negative control and baseline of activity. Using a type of binding reporter, gain-of-signal activity can be used to understand changes in binding as they relate to gene PPARA. To generalize the intended target to other relatable targets, this assay endpoint is annotated to the nuclear receptor intended target family, where the subfamily is non-steroidal.
Human cells are incubated for 3 hours at room temprature with GW7647 as control activator. Test Sample Requirements: Minimum for 1) Screen: 75 ul of 10 mM stock or 1 mg (pre-weighed) powder (assuming FW =<500 and purity 100%).

| Compound | outcome | AC50 |
| --- | --- | --- |
| CN(CCOc1ccc(CC2SC(=O)NC2=O)cc1)c1ccccn1 (stereo not drawn) | inactive | – |
| O=C(O)C(F)(F)OC(F)(F)C(F)(F)OC(F)(F)F | inactive | – |
| O=S(=O)(O)C(F)(F)C(F)(F)C(F)(F)C(F)(F)C(F)(F)C(F)(F)C(F)(F)C(F)(F)F | inactive | – |
| O=C(CC(=O)C(F)(F)C(F)(F)C(F)(F)F)c1cccs1 | inactive | – |
| CC(C)(Oc1ccc(C(=O)c2ccc(Cl)cc2)cc1)C(=O)O | inactive | – |
| O=C(O)C(F)(F)C(F)(F)C(F)(F)C(F)(F)C(F)(F)C(F)(F)C(F)(F)F | inactive | 3.17 µM (active) |
| O=S(=O)(O)C(F)(F)C(F)(F)C(F)(F)C(F)(F)C(F)(F)C(F)(F)F | inactive | – |
| O=C(O)C(F)(F)C(F)(F)C(F)(F)C(F)(F)C(F)(F)C(F)(F)C(F)F | inactive | – |
| O=C(O)C(F)(F)C(F)(F)C(F)(F)C(F)(F)C(F)(F)C(F)(F)C(F)(F)C(F)(F)Cl | inactive | – |
| O=C(O)C(F)(F)C(F)(F)C(F)(F)C(F)(F)C(F)(F)C(F)(F)F | inactive | – |
| O=C(Cl)C(F)(F)C(F)(F)C(F)(F)C(F)(F)C(F)(F)C(F)(F)F | inactive | – |
| O=C(O)CCC(F)(F)C(F)(F)C(F)(F)F | inactive | – |
